High-throughput results as filed in PubChem BioAssay.
Hits are enriched below; roughly 0.5% of the tested compounds scored in any of these assays.
E coli growth-1 = reduces bacterial viability in AddAB counter-screen; E. coli V3065 growth, OD600 absorbance, 18 h; inhibition, % at 11.9 µM; actives 0.27% (n = 330,000); AID 449728;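 active = inhibition above the campaign's mean inhibition across all tested compounds plus 3 SD, cut at about 9.9% in these data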;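 note: uninfected addAB+ strain grown without phage in ampicillin broth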
phage Ecoli inh = E. coli growth loss with phage present; growth absorbance; actives 0.26% (n = 360,000); inhibition, % at 11.9 µM; AID 651602; in the data active = inhibition above about 11%
AddAB inh = less growth of phage-infected E. coli with AddAB | E. coli expressing H. pylori AddAB, absorbance growth | inhibition, % at 11.9 µM | actives 0.29% (n = 330,000) | AID 435030; in the data active = inhibition above about 12%
E coli growth-2 = inhibitors of Escherichia coli growth | OD600, 23 h; hits give low values | OD600 absorbance (test concentration not listed) | actives 0.21% (n = 330,000) | AID 1053175;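 active = OD600 absorbance below the run mean of sample wells minus 3.6 SD, in any replicate, cut at about 0.56 in these data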
Tat export inh = E. coli Tat transport inhibition; E. coli MC4100 TorA-mCherry Tat export, fluorescence; inhibition, % at 10 µM; actives 0.036% (n = 340,000); AID 488895;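 active = mean replicate inhibition at least 50% and at least half of replicates individually reaching 50%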;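 note: exported cargo escapes ClpAP degradation while cytoplasmic cargo is degraded and loses fluorescence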
AddAB conf = growth loss of T4-infected E. coli expressing H. pylori AddAB, confirmed. shares compounds with AddAB inh. E. coli V3065 expressing H. pylori AddAB, T4 phage, OD; T4 phage with gene 2 nonsense mutations. inhibition, % at 11.9 µM. actives 64% (n = 880). AID 488942;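 active = mean inhibition above a set limit taken from the earlier primary screen, cut at about 13% in these data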;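 note: higher means less bacterial growth since AddAB block lets phage replicate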
RecBCD counter = AddAB counter-screen: growth loss of RecBCD+ E. coli infected with mutant T4 phage. actives 73% (n = 880). AID 488955. shares compounds with AddAB inh. inhibition, % at 11.9 µM. E. coli V66 + mutant T4 phage, OD growth;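 active = mean inhibition above the mean of solvent-only control wells plus 3 SD, cut at about 4% in these data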;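 note: optical density read after an 18 h incubation at 37 °C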
Bact viability = reduces bacterial viability, AddAB inhibitor counter-screen. actives 35% (n = 880). inhibition, % at 11.9 µM. shares compounds with AddAB inh. absorbance (AddAB counterscreen); in the data active = inhibition above about 25%
RecBCD conf = growth loss of phage-infected V66 E. coli, RecBCD confirmation screen; shares compounds with phage Ecoli inh; E. coli V66 + T4 2- phage, growth OD; inhibition, % at 11.9 µM; actives 45% (n = 890);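 active = mean inhibition over triplicates exceeding the hit threshold derived in the original primary screen, cut at about 11% in these data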
Ecoli viability = bacterial viability inhibition counter-screen for RecBCD; shares compounds with phage Ecoli inh; actives 29% (n = 890); inhibition, % at 11.9 µM; E. coli viability, absorbance (OD) growth; in the data active = inhibition above about 20%;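 note: E. coli strain V66 grown with compound alone and no phage infection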
AddAB counter = growth loss of phage-infected AddAB E. coli, RecBCD counter-screen | shares compounds with phage Ecoli inh | inhibition, % at 11.9 µM | E. coli expressing H. pylori AddAB + T4 phage, OD growth; gene 2 mutant T4, recBCD-deleted host | actives 45% (n = 890);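 active = mean inhibition above the solvent-only control wells' mean plus 3 SD, cut at about 22% in these data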;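 note: higher means less bacterial growth from phage killing when AddAB is blocked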
Numbers stand for hits; i = inactive; nt = no result given; ! = not confirmed by another sample.

SMILES	E coli growth-1	phage Ecoli inh	AddAB inh	E coli growth-2	Tat export inh	AddAB conf	RecBCD counter	Bact viability	RecBCD conf	Ecoli viability	AddAB counter
C/C(=N\N=C1\NC(=O)C(CC(=O)O)S1)c1ccccn1 (stereo unspecified)	17	26	19	nt	nt	26	22	i	22	25	28
O=C(NN=Cc1ccco1)/C(=C/c1cccc([N+](=O)[O-])c1)NC(=O)c1ccccc1	nt	nt	nt	i	nt	nt	nt	nt	nt	nt	nt
O=C(O)c1cn(-c2ccc(F)cc2)c2cc(N3CCNCC3)c(F)cc2c1=O	nt	99	nt	nt	114	nt	nt	nt	102	103	103
Nc1nonc1-n1nnc(C(=O)NN=Cc2cccc(F)c2)c1-c1ccc2c(c1)OCO2	nt	nt	nt	i	nt	nt	nt	nt	nt	nt	nt
COc1nsnc1NS(=O)(=O)c1ccc(NC(=S)NC(=O)c2ccncc2)cc1	62	29	74	0.068	i	76	24	34	14	i	33
CO[C@H]1/C=C/O[C@@]2(C)Oc3c(C)c(O)c4c(O)c(c(C=NN5CCN(C)CC5)c(O)c4c3C2=O)NC(=O)/C(C)=C\C=C\[C@H](C)[C@H](O)[C@@H](C)[C@@H](O)[C@@H](C)[C@H](OC(C)=O)[C@@H]1C	48.0	78.0	51.6	nt	77.7	58.7	57.9	62.1	80.5	88.6	102.0
CCn1cc(C(=O)NCCC(C)C)c(=O)c2cc(F)c(N3CCN(C)CC3)cc21	98.7	40.2	99.8	0.066	i	99.4	58.5	99.5	19.0	35.7	93.2
O=C(O)CC1S/C(=N/N=Cc2ccccn2)NC1=O (stereo unspecified)	nt	nt	nt	i	nt	nt	nt	nt	nt	nt	nt
CCN1C(=O)C2C(c3ccc(C)cc3)N3C(=O)N(c4ccc(OC)cc4)C(=O)[C@@]3(CC)C2C1=O (stereo partly specified)	nt	nt	nt	i	nt	nt	nt	nt	nt	nt	nt
CCCCC(=O)NC(c1ccc(N(C)C)cc1)c1ccc2cccnc2c1O (stereo unspecified)	35.4	23.0	24.8	nt	i	29.6	22.6	i	13.1	i	i
CC(C)CC1COCCS(=O)(=O)N1Cc1ccc(Cl)c(Cl)c1 (stereo unspecified)	nt	nt	nt	i	nt	nt	nt	nt	nt	nt	nt
CCOC1c2c(ccc3ccc(=O)oc23)OC(C)(C)C1O (stereo unspecified)	nt	nt	nt	i	nt	nt	nt	nt	nt	nt	nt
COc1ccc(S(=O)(=O)N2CCC(C(=O)NCCc3ccc(OC)c(OC)c3)CC2)cc1	nt	i	nt	nt	nt	nt	nt	nt	nt	nt	nt
O=C1CCCC(=NNC(=O)C2CCN(S(=O)(=O)c3cccs3)CC2)C1	nt	nt	nt	i	nt	nt	nt	nt	nt	nt	nt
COc1ccc(NC(=O)CSc2nnc3ccc(-c4ccccn4)nn23)cc1	i	i	i	i	i	nt	nt	nt	nt	nt	nt
CCCCC(=O)NC(c1ccc(C(C)C)cc1)c1ccc2cccnc2c1O (stereo unspecified)	20.4	17.1	16.9	i	i	17.9	15.4	i	i	i	i
CCOC(=O)NN=Cc1cn(Cc2ccc(F)cc2)c2ccccc12	nt	nt	nt	i	nt	nt	nt	nt	nt	nt	nt
COc1ccc(NC(=O)C(=O)NN=C(C)CC(=O)Nc2cc(C)ccn2)c(OC)c1	nt	nt	nt	i	nt	nt	nt	nt	nt	nt	nt
Nc1ncn([C@H]2C[C@H](O)[C@@H](CO)O2)c(=O)n1	i	12	i	nt	i	nt	nt	nt	14	i	34
O=c1[nH]cc(F)c(=O)[nH]1	44	53	48	nt	i	45	38	41	63	53	70
COCCN1C(=O)NC(c2cccs2)C(C(=O)OC)=C1C (stereo unspecified)	nt	nt	nt	i	nt	nt	nt	nt	nt	nt	nt
O=C(NN=Cc1ccc(OC(=O)c2cccs2)cc1)c1ccc(Cl)cc1	nt	nt	nt	i	nt	nt	nt	nt	nt	nt	nt
Cc1ccc(C)c(NC(=O)NNC(=O)c2cc3ccccc3cc2O)c1	i	14	14	i	i	i	6.9	i	i	i	i
CCC(=O)NC(c1cccs1)c1cc(Cl)c2cccnc2c1O (stereo unspecified)	26	26	23	i	i	25	22	i	14	21	i
CCC(=O)NC(c1cc(Cl)c2cccnc2c1O)C(C)C (stereo unspecified)	17	18	15	i	i	i	12	i	i	i	i
SMILES	E coli growth-1	phage Ecoli inh	AddAB inh	E coli growth-2	Tat export inh	AddAB conf	RecBCD counter	Bact viability	RecBCD conf	Ecoli viability	AddAB counter
Oc1c(C(c2ccccc2Cl)N2CCCC2)ccc2cccnc12 (stereo unspecified)	24.1	15.6	24.9	0.376	i	12.9	12.4	i	i	i	i
O=c1ccsn1Cc1ccccc1	i	14	75	0.044	i	102	29	26	i	i	77
CC1CCN(C(=O)c2ccc(S(=O)(=O)N3CCCCCC3)cc2)CC1	i	i	i	i	i	nt	nt	nt	nt	nt	nt
O=c1c(O)c(-c2cccs2)oc2ccc(Cl)cc12	i	14	i	i	i	nt	nt	nt	i	i	i
COC(=O)CC1c2ccccc2S(=O)(=O)N1c1cccc(OC)c1 (stereo unspecified)	nt	nt	nt	i	nt	nt	nt	nt	nt	nt	nt
CC(=NNC(=O)c1ccncc1)c1ccccc1	nt	nt	nt	i	nt	nt	nt	nt	nt	nt	nt
COc1cccc(N2C(CC(=O)O)c3cc(C(F)(F)F)ccc3S2(=O)=O)c1 (stereo unspecified)	nt	nt	nt	i	nt	nt	nt	nt	nt	nt	nt
O=C(COC(=O)c1ccccc1)Nc1ncc([N+](=O)[O-])s1	i	i	i	i	i	nt	nt	nt	nt	nt	nt
Cc1ccccc1CNC(=O)c1ccccc1C	i	i	i	i	i	nt	nt	nt	nt	nt	nt
CS(=O)(=O)c1ccc([C@@H](O)[C@@H](CF)NC(=O)C(Cl)Cl)cc1	85	85	84	nt	147	87	90	87	92	94	84
CCOC(=O)C1=Nc2ccccc2C1=[N+]=[N-]	96.2	91.2	97.8	nt	i	100.2	97.9	100.5	97.8	99.1	100.8
CC(C)Cn1c(N)c(C=NNC(=O)c2ccc(Cl)cc2)c(=O)n(C)c1=O	nt	nt	nt	i	nt	nt	nt	nt	nt	nt	nt
CCN1CCN(c2ccc(S(=O)(=O)N3CCCCC3)cc2NC(=O)c2ccc([N+](=O)[O-])o2)CC1	i	i	i	i	i	nt	nt	nt	nt	nt	nt
Oc1ccccc1N=Nc1nc(-c2ccccc2)c(-c2ccccc2)[nH]1	22.2	20.0	27.6	nt	i	21.2	16.0	i	i	i	i
Cc1cc(C)c2c(N=NN3CCOCC3)[nH]nc2n1	17.0	11.6	76.9	i	i	70.7	4.2	33.5	i	i	32.2
